Screening results: PubChem, National Center for Advancing Translational Sciences (NCATS)
Shown are actives, neighbours in structure and some others; about 19% of the full set was active somewhere.
HT1080NT lethal: kills 2HG-producing HT-1080-NT fibrosarcoma cells; HT-1080-NT fibrosarcoma viability, CellTiter-Glo ATP luminescence, 48 h; Potency, µM (titrated, usually from 46.1 µM), inactives show at the highest dose activity, negative = less viability, hits mostly cytotoxic; hit rate 1.6% among 360,000;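 also: NT is the 2HG producing partner of a matched IDH1 knockdown line; potency is read from the fitted curve at half-maximal effect; 0% = DMSO-treated cells and -100% = media-only wells without cells; nearly all actives have a fitted effect of over 55% in size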
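Viability by CellTiter-Glo luminescence after 48 h compound exposure at 37C of HT-1080-NT cells (750/well, RPMI, 5% FBS). % activity scaled between DMSO wells and medium-only wells, then curve-fitted and categorized by curve class.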
IL1B secr inh: blocks inflammasome-driven IL-1 beta release. THP-1 LPS/ATP IL-1B secretion, AlphaLISA, 16 h; active compounds read low. activity change, % at 57.5 µM. hit rate 4.7% among 360,000. AID 743279; in the data active = activity change below about -50%; inconclusive = mostly about -30% to -49%
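THP-1 cells pretreated 1 hr with compounds (up to 57.5 uM final), then stimulated with LPS (250 ng/mL final) plus ATP (1.25 mM final); secreted IL-1B measured by AlphaLISA after 16 hr, decreased signal indicating inhibition.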
HT1080 IDH1KD tx: kills HT-1080 cells with IDH1 knockdown; AID 686971; HT-1080 IDH1 knockdown viability, ATP luminescence, 48 h; hit rate 2% among 360,000; Potency, µM (doses to about 46.1 µM), without a hit: at the highest dose activity, negative = toxicity, hits mostly cytotoxic;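 also: potency is read from the fitted curve at half-maximal effect; 0% = DMSO wells and -100% = cell-free medium wells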
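After a 2 h attachment period, IDH1KD HT-1080 cells took pin-transferred compound for 48 h at 37 °C; ATP-based luminescence after 10 min room-temperature reagent incubation reported viability.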
uPA surface inh: blocks generation of uPA at the cell surface. AID 540303. hit rate 0.31% among 330,000. Potency, µM (titrated, usually from 38.3 µM), inactives show at the top dose activity change, negative = inhibition, actives largely listed as inhibitors. cell surface uPA generation assay, qHTS; active = well fitted inhibition curve with a large enough effect; inconclusive = small, poorly fitted or top-dose-only effect; inactive = no such curve, though single readings can be large or run the other way; tested in mouse RAW 264.7 cells; also: potency is read from the fitted curve at half-maximal effect; nearly all actives have a fitted effect of over 55% in size
TDP1 cell CPT: growth inhibition of DT40 Tdp1-/-;hTDP1 cells with camptothecin (screen for TDP1 inhibitors) | chicken DT40 Tdp1-/-;hTDP1 cells + 20 nM CPT, ATP luminescence, 48 h | Potency, µM (doses to about 46.2 µM), without a hit: at the highest dose activity change, negative = growth inhibition, actives largely listed as inhibitors | hit rate 12% among 420,000 | AID 686979; also: potency is read from the fitted curve at half-maximal effect; nearly all actives have a fitted effect of over 55% in size
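Chicken DT40 Tdp1-/- cells stably complemented with human TDP1 were seeded at 400 cells/well in medium containing 20 nM camptothecin, exposed to pin-transferred compounds, and grown at 37 °C for at least 48 hr. Viability was read as ATP luminescence.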
DT40 TDP1 no CPT: qHTS for Inhibitors of human tyrosyl-DNA phosphodiesterase 1 (TDP1): qHTS in cells in absence of CPT; DT40 Tdp1-/- hTDP1 cells, no CPT, ATP luminescence, 48 h; Potency, µM (titrated, usually from 46.2 µM), for the others: top-dose activity change, negative = growth inhibition, actives largely listed as inhibitors; hit rate 15% among 420,000; AID 686978, 2013; also: potency is read from the fitted curve at half-maximal effect; nearly all actives have a fitted effect of over 55% in size
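Stably hTDP1-transfected Tdp1-null chicken DT40 cells were treated with library compounds minus camptothecin and grown for at least 48 hr at 37 °C, after which cellular ATP was quantified by luminescence.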
* marks the source's active call; other numbers are inactive results; ? = inconclusive; · = not tested or not shown. Unless noted, calls follow the shape of the dose curve; as a rule, active = well fitted curve in the direction sought with a large enough effect; inconclusive = small, poorly fitted or top-dose-only effect, or another doubt; inactive = no such curve, though single readings can be large; an effect the other way counts as inactive or inconclusive. Unless noted, % is scaled to controls: 0 for no effect and ±100 for the full control effect.

SMILES | HT1080NT lethal | IL1B secr inh | HT1080 IDH1KD tx | uPA surface inh | TDP1 cell CPT | DT40 TDP1 no CPT
Cc1cc(C)n(CC(=O)NNC(=O)COc2ccc(Br)cc2F)n1 | 0% | 11 | 1% | -2% | -7% | -6%
COc1ccc(C[C@H]2CN3C(=NC[C@@H]3Cc3ccccc3)N2CCNC(=O)c2ccc(C)c(Br)c2)cc1 | ? | -52* | ? | -16% | 23µM* | 21µM*
CC(=O)c1ccc(-c2ccc([C@H]3[C@H]4C=CC[C@@H](C)[C@@H]4C(=O)N3Cc3ccccc3)c(F)c2)cc1 | ? | -4 | ? | ? | 13µM* | 13µM*
c1ccc(COc2cccc(-c3cc4nc(NCCc5ccncc5)ccn4n3)c2)cc1 | 18µM* | -60* | 23µM* | · | 15µM* | 13µM*
CCN(c1ccccc1)S(=O)(=O)c1nnc(NC(=O)COc2cccc(C)c2)s1 | · | · | · | · | 5% | 1%
Cc1ccc(C)c(OCCCCN2CCCCC2)c1 | 9% | ? | 6% | 2% | -21% | -13%
COc1cc(NC(=O)c2cc3ccccc3cc2O)c(OC)cc1Cl | ? | ? | ? | -3% | 15µM* | 10µM*
CC1CCCN(C(=O)CCNS(=O)(=O)c2ccc3c(c2)c(=O)n(C)c(=O)n3C)C1 (configuration not stated) | 2% | -18 | 0% | -6% | -1% | 14%
N=c1c(C(=O)NCCc2ccccc2)cc2c(=O)n3ccccc3nc2n1CC1CCCO1 (configuration not stated) | -23% | 22 | -15% | -8% | ? | ?
COc1cc(-c2cc(=O)c3c(O)c(OC)c(OC)c(OC)c3o2)cc(OC)c1OC | -20% | ? | -1% | 7% | ? | ?
CCCSCCCNC(=O)C1CCN(C(=O)c2cnn(-c3ccccc3)c2-n2cccc2)CC1 | · | · | · | · | 18µM* | ?
Cc1cccc(C)c1NC(=O)CN(c1c(C)cccc1C)S(C)(=O)=O | -2% | -19 | 2% | · | 21% | 14%
CCC[n+]1c(/C=C/c2c(OC)cc(OC)cc2OC)ccc2ccccc21 | · | · | · | · | 0.11µM* | 0.089µM*
O=c1[nH]c2ccc(NS(=O)(=O)c3ccc(Cl)cc3)cc2[nH]1 | 0% | 0 | 0% | 7% | -12% | -11%
C[C@@H](CSc1ccccc1)CN1CC[C@H](O)CCC1=O | 7% | 12 | 10% | 4% | ? | -9%
O=c1[nH]c(SCCOc2ccccc2F)nc2ccccc12 | -21% | 21 | -5% | -2% | 2% | 6.5µM*
COCCCNC(=O)C1CCN(C(=O)c2cnn(-c3ccccc3)c2-n2cccc2)CC1 | · | · | · | · | -3% | -4%
CN(C)c1ccc(/C=C(/NC(=O)c2ccccc2Cl)C(=O)NCCN2CCOCC2)cc1 | 0% | -16 | -6% | -4% | 5% | -6%
COc1cc2c(cc1OC)C(C)N(C(=O)Nc1cc(C)cc(C)c1)CC2 (configuration not stated) | 6.5µM* | 35 | 7.3µM* | ? | 3.3µM* | 2.6µM*
COc1ccc(CN(C)C(=O)c2cccc(NC(=O)CC3SC(N4CCCCC4)=NC3=O)c2)c(OC)c1 (configuration not stated) | ? | -55* | -27% | -11% | 5.2µM* | 5.2µM*
CC(C)[C@H](CO)Nc1nc(NCc2ccc(S(N)(=O)=O)cc2)c2ncn(C(C)C)c2n1 | ? | -103* | ? | 8% | ? | ?
O=C(COC(=O)Cc1ccc(Cl)c(Cl)c1)NCCc1ccccc1 | 5% | 6 | 9% | · | -15% | -17%
Cc1ccc(C(C)C)c(OCc2ccc(C(=O)N/N=C/c3cccc(O)c3O)cc2)c1 | 9.2µM* | 74 | ? | -19% | 3.7µM* | 5.2µM*
C/C(=N\NC(=O)c1csc(C)c1C)c1ccc(C)s1 | 7% | -16 | -2% | -9% | 2.6µM* | 2.9µM*
CCOC(=O)c1c(C)[nH]c(C)c1S(=O)(=O)N1CCC(C(=O)Nc2ccc(F)cc2F)CC1 | · | · | · | · | -3% | 1%
SMILES | HT1080NT lethal | IL1B secr inh | HT1080 IDH1KD tx | uPA surface inh | TDP1 cell CPT | DT40 TDP1 no CPT
O=C(Nc1nc2c(F)cccc2s1)c1ccc(S(=O)(=O)N2CCOCC2)cc1 | · | · | · | · | ? | -4%
COC(=O)c1ccccc1NC(=O)c1cccc(COc2ccccc2Cl)c1 | ? | -7 | ? | -5% | 9.2µM* | 8.2µM*
Cc1ccc(NS(=O)(=O)c2cnc(N)nc2)c(C)c1 | · | · | · | · | 4% | 0%
Cc1ccc(S(=O)(=O)N2C[C@@H]3c4ccccc4N(S(=O)(=O)c4ccc(C)cc4)[C@@H]3[C@@H](C)C2CC(=O)c2ccccc2)cc1 (some centres not stated) | 9% | -5 | 8% | -2% | 4% | -3%
O=C(Nc1ccc(OC(F)(F)F)cc1)Nc1cccc([N+](=O)[O-])c1 | ? | -106* | ? | -9% | 2.9µM* | 4.1µM*
O=C(c1cn(-c2ccccc2)nc1-c1cccs1)N1CCN(c2ccccc2)CC1 | ? | 10 | 7.1µM* | · | 7.3µM* | 7.3µM*
CC(C)c1ccccc1NC(=O)c1cccc(NC(=O)c2ccccc2)c1 | -11% | -12 | -15% | -2% | 16µM* | ?
Cc1cc(C)cc(C(=O)NCC(=O)N2CCN(C(c3ccccc3)c3ccccc3)CC2)c1 | ? | -11 | ? | 1% | ? | 18µM*
CC(NC(=O)c1ccco1)c1nc(-c2ccccc2Cl)no1 (configuration not stated) | 0% | 20 | -6% | -2% | -18% | -10%
Cc1ccc(C(=O)NCC(=O)OCC(=O)/C=C2\N(C)c3ccccc3C2(C)C)cc1C | -2% | 38 | 1% | 0% | 16µM* | ?
Cc1ccc(S(=O)(=O)N2CCN(c3nc(-c4cnccn4)nc4ccccc34)CC2)cc1 | 1% | · | 1% | · | ? | 18µM*
O=C(Oc1ccccc1)N1CCC2(CC1)CCN(c1ccncc1)CC2 | · | · | · | · | 15µM* | 15µM*
